High-throughput results as filed in PubChem.
Pyk2 oligo antag – antagonists of human Pyk2 oligomerization; Q293 cells, Pyk2 FERM NanoBiT luminescence; stronger effect = lower value; z-score (the deposit names both 25 µM and 10 µM); 99,000 compounds, 0.83% hits;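 active = Z-score of -3 or lower, scaled per plate to the spread of control and sample wells; inactive = z-score above -3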;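 note: negative z-score means lost luminescence so less FERM oligomerization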
Target sequence (Q14289 whole entry, looked up): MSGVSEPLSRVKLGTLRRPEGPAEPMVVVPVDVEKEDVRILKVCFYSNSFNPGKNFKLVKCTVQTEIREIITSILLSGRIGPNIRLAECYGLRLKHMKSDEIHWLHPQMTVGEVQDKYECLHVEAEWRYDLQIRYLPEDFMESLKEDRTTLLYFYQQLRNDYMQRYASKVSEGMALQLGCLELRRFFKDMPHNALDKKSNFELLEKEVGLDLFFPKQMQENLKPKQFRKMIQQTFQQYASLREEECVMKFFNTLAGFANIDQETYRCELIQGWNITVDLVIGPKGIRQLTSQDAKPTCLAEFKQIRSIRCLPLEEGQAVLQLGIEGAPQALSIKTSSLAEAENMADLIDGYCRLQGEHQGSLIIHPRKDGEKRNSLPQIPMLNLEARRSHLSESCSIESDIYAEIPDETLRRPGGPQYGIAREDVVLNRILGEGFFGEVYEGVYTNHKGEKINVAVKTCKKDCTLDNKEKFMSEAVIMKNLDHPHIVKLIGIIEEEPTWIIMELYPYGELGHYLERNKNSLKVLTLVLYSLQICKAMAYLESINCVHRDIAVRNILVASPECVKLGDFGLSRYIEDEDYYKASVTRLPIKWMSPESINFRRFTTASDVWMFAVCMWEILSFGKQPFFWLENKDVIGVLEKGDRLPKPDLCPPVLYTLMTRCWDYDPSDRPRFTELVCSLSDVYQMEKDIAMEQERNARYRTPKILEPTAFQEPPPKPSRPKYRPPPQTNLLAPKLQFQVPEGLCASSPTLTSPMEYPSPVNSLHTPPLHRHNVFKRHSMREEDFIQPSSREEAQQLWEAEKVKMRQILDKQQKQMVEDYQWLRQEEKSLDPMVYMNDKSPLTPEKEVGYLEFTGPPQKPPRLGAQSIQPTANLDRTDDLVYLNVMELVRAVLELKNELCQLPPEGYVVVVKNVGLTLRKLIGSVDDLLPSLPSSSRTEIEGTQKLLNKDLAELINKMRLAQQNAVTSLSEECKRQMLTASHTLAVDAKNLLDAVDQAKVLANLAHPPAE
Cav3 T inh – inhibitors of human Cav3.2 T-type calcium channel | AID 449739 | B-score at 10 µM | 100,000 compounds, 4% hits | Cav3.2-expressing cells, Fluo-4 calcium fluorescence FDSS; stronger effect = lower value | O95180;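 active = single-dose well whose peak fluorescence ratio is a statistical outlier from its plate by either plate-standardised score or position-corrected B-score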
CYP2C19 inhib – human CYP2C19 inhibition. inhibition, % at 5 µM. P33261. AID 778. 96,000 compounds, 21% hits. CYP2C19 Supersomes, luciferin-H EGE luminescence, 30 min;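 active = CYP2C19 inhibition above a set limit at 5 µM in the primary screen, cut at about 50% in these data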
CYP2C19 act – activators of human cytochrome P450 2C19 | P33261 | recombinant CYP2C19, luciferin-H EGE luminescence; stronger effect = higher value; 0 = fully inhibited enzyme, 1 = untreated enzyme | activation factor at 5 µM | 96,000 tested, under 10 active | AID 1025;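 active = activation factor of at least 2 at 5 µM in the primary screen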
CYP2C9 inhib – human CYP2C9 inhibition; CYP2C9 Supersomes, luciferin-H conversion, luminescence; inhibition, % at 5 µM; 96,000 compounds, 20% hits;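 active = blocking of liver enzyme CYP2C9 beyond about 50% at 5 µM, limit read from the data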
CYP2C9 act – increases human cytochrome P450 2C9 activity; P11712; recombinant CYP2C9, luciferin-H conversion, luminescence; stronger effect = higher value; factor 1 = untreated enzyme, 0 = blocked; activation factor at 5 µM; 96,000 compounds, 1.4% hits;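 active = activation factor of 2 or more for CYP2C9 at a 5 µM dose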
Large screens that a line does not name were inactive. Only some compounds are listed: those with a hit (about 27% of all), similar ones and a draw of the others.

O=C(COC(=O)c1ccco1)Nc1ccc2c(c1)OCCO2	none
CN(C)S(=O)(=O)c1ccc2[nH]cc(/C=C/c3nc4ccccc4c(=O)n3-c3ccccc3)c2c1	CYP2C19 inhib 70.0, CYP2C9 inhib 69.4
CCCN1CCCc2cc(CN)ccc21	CYP2C19 inhib 90, CYP2C9 inhib 84
CCOC(=O)C1=C(CN2c3ccccc3CC2C)NC(=O)NC1c1ccccc1 (stereo not drawn)	Cav3 T inh -7.8
COC(=O)C1=C(C)OC(N)=C(C#N)C1c1cc(C)sc1C (stereo not drawn)	CYP2C19 inhib 87.5
COc1ccc(CC(=O)O/N=C(\N)Cc2cccc3ccccc23)cc1OC	none (no result: Cav3 T inh, CYP2C19 inhib, CYP2C19 act, CYP2C9 inhib, CYP2C9 act)
CCOC(=O)N1CCN(C(=O)C2CCCN(S(=O)(=O)c3ccc(C)cc3)C2)CC1 (stereo not drawn)	CYP2C19 inhib 53
CC1=C(C(=O)Nc2ccccc2F)C(c2ccsc2)C2=C(CC(c3ccccc3)CC2=O)N1 (stereo not drawn)	Cav3 T inh -6.53, CYP2C19 inhib 79.2
Cc1ccc(C2CC(C(F)(F)F)n3nc(C(=O)NCc4ccco4)cc3N2)cc1 (stereo not drawn)	none (no result: Cav3 T inh)
Cn1c(SCC(=O)Nc2cc(=O)n(C)c(=O)n2C)nnc1C12CC3CC(CC(C3)C1)C2	none (no result: Pyk2 oligo antag, Cav3 T inh)
CC(=O)OC(C(=O)N1CCN(c2ccc(F)cc2)CC1)c1ccccc1 (stereo not drawn)	none (no result: CYP2C19 inhib, CYP2C19 act, CYP2C9 inhib, CYP2C9 act)
CCc1c(C)nc2ncnn2c1N1CCCC(C(=O)NCc2ccc3c(c2)OCO3)C1 (stereo not drawn)	CYP2C9 inhib 70
CNC(=O)c1ccccc1S(=O)(=O)c1ccccc1C#N	none
COc1ccc2c(c1)CC1c3c(cc4c(c3-2)OCO4)CC[N+]1(C)[O-] (stereo not drawn)	none (no result: Pyk2 oligo antag, CYP2C19 inhib, CYP2C19 act, CYP2C9 inhib, CYP2C9 act)
COc1ccc(CC(NC(C)=O)C(=O)NC2CCN(c3nc(C)cc(C)c3C#N)CC2)c(OC)c1 (stereo not drawn)	CYP2C19 inhib 85.7, CYP2C9 inhib 55.3
CCCCC(=O)Nc1ccc(C(=O)NNC(=O)CCCOc2ccc(Cl)cc2Cl)cc1	none (no result: Cav3 T inh, CYP2C19 inhib, CYP2C19 act, CYP2C9 inhib, CYP2C9 act)
Cc1noc(C)c1C(=O)N1CCc2ccccc21	none
O=C(O)CNCC1COc2ccccc2O1 (stereo not drawn)	none
CC(C(N)=O)N1C(=O)c2cccc3cccc1c23 (stereo not drawn)	CYP2C9 act 3.2
O=C1C(=C2CCCCC2)SC(=S)N1Cc1ccco1	CYP2C19 inhib 59.9
O=C(CC(c1ccccc1)c1ccccc1)Nc1ccc2c(c1)OCCO2	Cav3 T inh -3.59, CYP2C9 inhib 52.1
COc1ccc(-c2nnn(CC(=O)c3ccc4c(c3)OCCO4)n2)cc1OC	none (no result: CYP2C19 inhib, CYP2C19 act, CYP2C9 inhib, CYP2C9 act)
CCC1(C)N(O)C(C)(C)C(c2ccc(F)cc2)=[N+]1[O-] (stereo not drawn)	none (no result: CYP2C19 inhib, CYP2C19 act, CYP2C9 inhib, CYP2C9 act)
O=S(=O)(Nc1ccc(N2CCOCC2)cc1)c1ccccc1	CYP2C19 inhib 99.1, CYP2C9 inhib 84.3
O=C(Nc1ccc(N2CCOCC2)cc1)C1CC1	none
CCOC(=O)C(=CNc1cc(C)nn1C(C)(C)C)C(=O)OCC	none (no result: Cav3 T inh)
CCCCNC(=O)CCCCCNS(=O)(=O)c1ccc(OC)cc1	none
O=C(CSc1nc(-c2ccc(F)cc2)cc(C(F)(F)F)n1)NCc1ccco1	none (no result: CYP2C19 inhib, CYP2C19 act, CYP2C9 inhib, CYP2C9 act)
COc1ccc(NC(=O)C2CCCN2C(=O)NCc2ccccc2)cc1OC (stereo not drawn)	none (no result: CYP2C19 inhib, CYP2C19 act, CYP2C9 inhib, CYP2C9 act)
CC(=O)Nc1ccc(-c2nnc(SCC(=O)Nc3ccc4c(c3)oc3ccccc34)n2C)cc1	CYP2C9 inhib 69.0
COc1cc(O)c(C(CC(=O)N2CCCC2)c2ccc(N(C)C)cc2)c(OC)c1 (stereo not drawn)	none (no result: Pyk2 oligo antag, CYP2C19 inhib, CYP2C19 act, CYP2C9 inhib, CYP2C9 act)
O=C(/C=C/c1ccccc1)N1CCC[C@H]1CO	none (no result: Pyk2 oligo antag, CYP2C19 inhib, CYP2C19 act, CYP2C9 inhib, CYP2C9 act)
COc1ccc2cc3cc(C(=O)NCC4COc5ccccc5O4)oc3nc2c1 (stereo not drawn)	none
Cc1ccc2c(c1)cc(C)c1nnc(SCC(=O)NCc3ccco3)n12	none
OCc1csc(=Nc2ccccc2)n1-c1ccccc1	CYP2C19 inhib 87.9
O=C(Cn1nc(-c2ccccc2)ccc1=O)NCCN1CCN(Cc2ccccc2)CC1	CYP2C19 inhib 84
CCOc1ccc(NS(=O)(=O)c2ccc(NC(=S)NC(=O)CC(C)C)cc2)cc1	CYP2C19 inhib 90, CYP2C9 inhib 99
CC1CN(c2oc(Cc3cccc4ccccc34)nc2C#N)CC(C)O1 (stereo not drawn)	CYP2C19 inhib 64, CYP2C9 inhib 60
CCOC(=O)CNC(=O)CSc1nc(C)cc(C)c1C#N	CYP2C19 inhib 83
O=c1oc2ccccc2cc1-c1csc(NN=C2CCCCC2)n1	CYP2C19 inhib 86.2, CYP2C9 inhib 77.6
COc1cccc(CSc2nc3ccccc3cc2C=O)c1	CYP2C9 inhib 64
CCn1c(=O)cc(OCC(=O)N2CCCC2)c2ccccc21	none (no result: Pyk2 oligo antag)
Cc1ccc(N2CCCn3c2nc2c3c(=O)n(CC(=O)OCc3ccccc3)c(=O)n2C)cc1C	CYP2C9 inhib 55.0 (no result: Pyk2 oligo antag, Cav3 T inh)
COc1ccc(OC)c(NC(=O)CN2C(=O)NC3(CCOc4ccccc43)C2=O)c1 (stereo not drawn)	CYP2C19 inhib 56.8
COC(=O)c1ccc(NC(=O)CSc2nnc(CNc3ccc(F)cc3)n2C)cc1	none
CC(=O)ON1C(C)(C)Cc2noc(N)c2C1(C)C	none
CCOC(=O)C1CCN(C(c2cc3ccc(C)cc3[nH]c2=O)c2nnnn2C2CCCCC2)CC1 (stereo not drawn)	CYP2C19 inhib 79, CYP2C9 inhib 84
C=CCOC(=O)C1=C[C@@H](c2csc3ccccc23)[C@H](CCCO)[C@@H](OCC)O1	none (no result: Pyk2 oligo antag, CYP2C19 inhib, CYP2C19 act, CYP2C9 inhib, CYP2C9 act)
COc1ccccc1-n1cnc2cc(NS(=O)(=O)c3ccc(Br)cc3)ccc21	Pyk2 oligo antag -3.3, CYP2C19 inhib 98, CYP2C9 inhib 99
O=C(CCl)Nc1ccc(Oc2cnc3ccccc3n2)cc1	none
CC1CCc2c(sc3nc(CN4CCOCC4)nc(NS(=O)(=O)c4cccc([N+](=O)[O-])c4)c23)C1 (stereo not drawn)	CYP2C9 inhib 84.1 (no result: Cav3 T inh)
Cc1nc2cc(-c3cccc(F)c3)nn2c(C)c1CCC(=O)NC(C)CCc1ccco1 (stereo not drawn)	Cav3 T inh -5.5, CYP2C19 inhib 91, CYP2C9 inhib 91 (no result: Pyk2 oligo antag)
Cc1oc(-c2cccc(Cl)c2)nc1CN1CCC(C(=O)NCc2cccnc2)CC1	none
COc1ccc(NC(NC(=O)c2ccc(OC)cc2)C(Cl)(Cl)Cl)cc1 (stereo not drawn)	CYP2C19 inhib 66, CYP2C9 inhib 84 (no result: Cav3 T inh)
COc1ccc(OC)c(NC(=O)CN2C(=O)C3(OCCCO3)c3ccccc32)c1	CYP2C9 inhib 68.9
Cc1cc2nnc(SCC(=O)NCc3cccs3)n2c2ccccc12	CYP2C9 act 3.2
CC1(C)CC(=O)c2cc(OCC(=O)NCCCN3CCN(c4ccc(F)cc4)CC3)ccc2O1	none
COc1ccc(-c2nnc3n2C(C)(C)Cc2cc(OC)c(OC)cc2-3)cc1	none (no result: Pyk2 oligo antag)
Cc1ccc(N(CC(=O)N2CCN(C3CCCCC3)CC2)S(=O)(=O)c2cccnc2)cc1	CYP2C9 inhib 73.6
CCOC(=O)CNc1c(-c2ccc(F)cc2)nc2cnccn12	CYP2C19 inhib 60
CC(C)OC(=O)c1cccnc1N1CCN(c2ccc(F)cc2)CC1	CYP2C19 inhib 62.7
Cc1cc(C)cc(SCc2noc(C(=O)NCCC(C)C)c2C(=O)NCCC(C)C)c1	none (no result: Pyk2 oligo antag, CYP2C19 inhib, CYP2C19 act, CYP2C9 inhib, CYP2C9 act)
CCCOC(=O)Nc1ccc(N2CCCCC2)cc1	none (no result: Cav3 T inh)
CSc1n[nH]c(NCc2ccccc2)n1	none
O=C(O)CCNc1ccc2c(c1)OCCO2	none
C=CCc1ccc(OCCOc2cccc3ccc(C)nc23)c(OC)c1	CYP2C9 act 2.1
O=C(NCC1COc2ccccc2O1)C1CCCN(S(=O)(=O)c2cccc3nsnc23)C1 (stereo not drawn)	CYP2C19 inhib 53.9, CYP2C9 inhib 61.0
O=C(CSc1nnnn1-c1ccccc1)Nc1nsc(-c2ccc(Cl)cc2)n1	CYP2C19 inhib 75, CYP2C9 act 2.8
CC(C)N1C(=S)SC2CS(=O)(=O)C=C21 (stereo not drawn)	none
Cn1c(Cn2cnc3ccccc32)nnc1SCC(=O)CC(=O)Nc1ccccc1	CYP2C9 inhib 70
Cc1cccc2cc(COC(=O)c3ccccn3)c(=O)[nH]c12	none
